From PubChem
ROS inducer: inducers of reactive oxygen species in cancer cells; U2OS ROS induction, H2DCF-DA fluorescence; ROS induction (% of piperlongumine), % at 10 µM; 46,000 compounds, 2% hits; in the data active = ROS induction above about 79%, passing the limit was not always enough
NOMO-1 viab: STK33 inhibitor candidate reducing NOMO-1 cell viability; AID 2330; inhibition, % (no concentration beside the values); 37,000 compounds, 7.5% hits; NOMO-1 AML viability, CellTiter-Glo luminescence, 72 h; in the data active = inhibition above about 80%
PD-1 reverse act: reversal of PD-1 mediated T-cell inhibition; AID 2316; activation, % (no concentration beside the values); 29,000 tested, under 10 active; primary human CD4 T cells, PD-L1 beads, CellTiter-Glo 96 h; call rule not given here
Each line names hits and unclear results; the compound was inactive in the other large screens. Only a selection was taken, and hits are over-represented in it overall.

COc1ccc(Cc2nccc3cc(OC)c(OC)cc23)cc1OC	none
O=C1CCCC2=C1C(c1ccccc1Cl)N=C(Nc1nc3ccccc3s1)N2 (centres undefined)	ROS inducer 178.2, NOMO-1 viab 115.5
Cc1ccc(S(=O)(=O)N(C)CC(=O)Nc2ccc(S(N)(=O)=O)cc2)cc1	none (no result: NOMO-1 viab, PD-1 reverse act)
C[C@@H]1CN([C@@H](C)CO)C(=O)c2cccc(NC(=O)NC3CCCCC3)c2O[C@@H]1CN(C)Cc1ccc(C(=O)Nc2ccccc2N)cc1	NOMO-1 viab 129
COc1ccc(NC(=S)N(Cc2ccccc2)Cc2cccn2Cc2ccc(C)cc2C)cc1OC	none (no result: NOMO-1 viab, PD-1 reverse act)
C[C@@H]1O[C@@H](O[C@H]2[C@@H]3C=CO[C@@H](O[C@@H]4O[C@H](CO)[C@@H](O)[C@H](O)[C@H]4O)[C@@H]3[C@@]3(CO)O[C@@H]23)[C@H](O)[C@H](OC(=O)/C=C/c2ccc(O)cc2)[C@H]1O	ROS inducer 88 (no result: NOMO-1 viab, PD-1 reverse act)
COc1ccc(CN(C)C[C@@H]2Oc3c(NC(=O)Nc4ccc5c(c4)OCO5)cccc3C(=O)N([C@@H](C)CO)C[C@H]2C)cc1	NOMO-1 viab 87 (no result: PD-1 reverse act)
CCC(C)NC(=O)Nc1ccc(Br)cc1F (centres undefined)	none (no result: NOMO-1 viab, PD-1 reverse act)
C[C@@H]1CN([C@H](C)CO)C(=O)c2cccc(NC(=O)C3CC3)c2O[C@H]1CN(C)Cc1ccc(C(=O)O)cc1	none
COc1ccc(NC(=O)CC(=O)CSc2ccccc2)cc1	NOMO-1 viab 112
C[C@@H]1CN([C@@H](C)CO)C(=O)c2cccc(NC(=O)c3cnccn3)c2O[C@H]1CN(C)Cc1ccc(Cl)c(Cl)c1	ROS inducer 87.1, NOMO-1 viab 104.5
C[C@@H]1CN([C@@H](C)CO)C(=O)c2cccc(NC(=O)Nc3ccc4c(c3)OCO4)c2O[C@@H]1CN(C)Cc1ccccc1	none (no result: PD-1 reverse act)
COc1ccc(CNC(=O)Cn2c3ccccc3c3nc(=O)cc(C)n32)cc1	none (no result: NOMO-1 viab, PD-1 reverse act)
O=c1c2ccccc2nc(-c2ccccc2)n1Nc1ccc(F)cc1F	none (no result: NOMO-1 viab, PD-1 reverse act)
CSc1ccc(-c2cc(=O)c3ccccc3o2)cc1	none (no result: NOMO-1 viab, PD-1 reverse act)
COc1ccc(C2NC(=S)NC(C)=C2C(=O)Nc2cc(OC)c(Cl)cc2OC)c(OC)c1 (centres undefined)	none (no result: ROS inducer, PD-1 reverse act)
COc1ccccc1-c1cc(=O)n(CC(=O)O)c2c1CCCC2	none (no result: NOMO-1 viab, PD-1 reverse act)
CCCNC(=O)Cc1c(C)nc2cc(-c3ccccc3)nn2c1C	none (no result: NOMO-1 viab, PD-1 reverse act)
O=C1CCC(c2ccccc2)C(=O)C1C(=O)c1ccc(Cl)cc1Cl (centres undefined)	none
Cc1nn(-c2ccccc2)c(Cl)c1C1N(Cc2ccccc2)CCN1Cc1ccccc1	none (no result: NOMO-1 viab, PD-1 reverse act)
CC(C(=O)NC1CCCC1)n1sc2ccccc2c1=O (centres undefined)	none (no result: NOMO-1 viab, PD-1 reverse act)
O=C1CSc2ccc(C(=O)NC3CCCCCC3)cc2N1	none (no result: NOMO-1 viab, PD-1 reverse act)
COC(=O)CCCCCCC(=O)N/N=C/c1cc(OC)c(OC)cc1[N+](=O)[O-]	ROS inducer 119 (no result: NOMO-1 viab, PD-1 reverse act)
C[C@H](CO)N1C[C@H](C)[C@H](CN(C)Cc2ccc(C(F)(F)F)cc2)Oc2ccc(NS(C)(=O)=O)cc2CC1=O	none
C=C(C)[C@@H]1CC[C@]2(C(=O)O)CC[C@]3(C)[C@H](CC[C@@H]4[C@@]5(C)CC[C@H](O)C(C)(C)[C@@H]5CC[C@]43C)[C@@H]12	NOMO-1 viab 105 (no result: PD-1 reverse act)
C[C@@H]1CN([C@@H](C)CO)C(=O)Cc2cc(NC(=O)CCC(F)(F)F)ccc2O[C@@H]1CN(C)Cc1ccc(Cl)c(Cl)c1	NOMO-1 viab 124.2
C=C[C@@]12COC(=O)C(=C)[C@@H]1[C@@H](O)[C@H](C(=C)C(=O)OC)[C@@H](O)C2	NOMO-1 viab 83.3
CCOC(=O)c1sc2ncn3c(-c4ccc(C)cc4)nnc3c2c1C	ROS inducer 197.9 (no result: NOMO-1 viab, PD-1 reverse act)
COc1ccc(S(=O)(=O)N(C)C[C@H]2Oc3ccc(NC(=O)NC4CCCCC4)cc3CC(=O)N([C@@H](C)CO)C[C@H]2C)cc1	none (no result: PD-1 reverse act)
O=C(CCN1C(=O)c2ccccc2C1=O)N1CCN(c2cccc(Cl)c2)CC1	none (no result: NOMO-1 viab, PD-1 reverse act)
COc1ccc(CN(C)C[C@H]2OCCCC[C@@H](C)Oc3ccc(NC(=O)CCCCCC(=O)Nc4ccccc4N)cc3C(=O)N([C@H](C)CO)C[C@@H]2C)cc1	none
C=C(C(=O)O)[C@@H]1CC[C@@]2(C)CC(=O)C=C(C)C2C1 (some centres undefined)	none
Cc1nc2c3ccccc3nc(SCc3cccc(C(F)(F)F)c3)n2n1	none (no result: NOMO-1 viab, PD-1 reverse act)
COc1cccc2cc(-c3cn(-c4ccc(F)c(F)c4)c(=S)[nH]3)c(=O)oc12	none (no result: NOMO-1 viab, PD-1 reverse act)
C=CCNC(=O)[C@@H]1[C@H]2C(=O)O[C@H](c3ccccc3)[C@H](c3ccccc3)N2[C@H](c2ccc(OCCO)cc2)[C@@]12C(=O)N(C(=O)OCCOC)c1ccc(C#Cc3ccc(OC)cc3)cc12	none (no result: NOMO-1 viab, PD-1 reverse act)
C[C@H]1CN([C@@H](C)CO)C(=O)c2cccc(NC(=O)C3CCCCC3)c2O[C@H]1CN(C)Cc1ccc(C(=O)Nc2ccccc2N)cc1	NOMO-1 viab 127
CCCOC(=O)Nc1ccc(Cl)cc1C(=O)c1ccccc1	none (no result: NOMO-1 viab, PD-1 reverse act)
